Screening data deposited in PubChem BioAssay by The Scripps Research Institute Molecular Screening Center.
This is a sample that favours compounds with a hit; in the whole collection about 1.3% have one here.
PREPL inhibitor – human PREPL enzyme inhibition | recombinant PREPL, fluorescence polarization activity-based probe | inhibition, % at 5.96 µM | actives 0.68% (n = 320,000); in the data active = inhibition above about 43%
LYPLA1 inh – LYPLA1 (human) inhibition in PME1 counter-screen. recombinant LYPLA1, FP-Rh probe fluorescence polarization. O75608. inhibition, % at 5.9 µM. actives 0.16% (n = 320,000);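 active = inhibition above the mean of all tested compounds plus 3 SD, set per campaign, cut at about 14% in these data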;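 also: inhibitors block serine hydrolase probe labeling of LYPLA1 so polarization falls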
Target sequence (O75608 whole entry, looked up): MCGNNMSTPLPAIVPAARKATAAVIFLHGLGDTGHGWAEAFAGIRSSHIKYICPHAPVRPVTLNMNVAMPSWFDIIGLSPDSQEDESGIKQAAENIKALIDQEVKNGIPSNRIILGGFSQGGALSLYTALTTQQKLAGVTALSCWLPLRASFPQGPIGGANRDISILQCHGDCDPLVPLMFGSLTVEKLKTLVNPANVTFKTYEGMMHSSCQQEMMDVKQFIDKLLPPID
Fam108B counter – Fam108B inhibition, counter-screen for RBBP9 inhibitors; actives 0.33% (n = 300,000); recombinant Fam108B, FP-Rh probe fluorescence polarization; inhibition, % at 9.51 µM;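 active = inhibition above the screen mean inhibition plus 3 SD, computed separately per campaign, cut at about 18% in these data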;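 also: inhibitors lower polarization as less probe binds the enzyme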
PME-1 inh – blocks human protein phosphatase methylesterase 1; Q9Y570; actives 0.53% (n = 320,000); recombinant PME-1, FP-Rh probe fluorescence polarization; inhibition, % at 5.9 µM;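 active = inhibition above the campaign mean of all compounds plus 3 SD, cut at about 26% in these data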;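 also: competitive labeling of PME-1 active site by serine hydrolase directed probe; inhibitors block probe labeling so polarization falls and inhibition rises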
Target sequence (Q9Y570 whole entry, looked up): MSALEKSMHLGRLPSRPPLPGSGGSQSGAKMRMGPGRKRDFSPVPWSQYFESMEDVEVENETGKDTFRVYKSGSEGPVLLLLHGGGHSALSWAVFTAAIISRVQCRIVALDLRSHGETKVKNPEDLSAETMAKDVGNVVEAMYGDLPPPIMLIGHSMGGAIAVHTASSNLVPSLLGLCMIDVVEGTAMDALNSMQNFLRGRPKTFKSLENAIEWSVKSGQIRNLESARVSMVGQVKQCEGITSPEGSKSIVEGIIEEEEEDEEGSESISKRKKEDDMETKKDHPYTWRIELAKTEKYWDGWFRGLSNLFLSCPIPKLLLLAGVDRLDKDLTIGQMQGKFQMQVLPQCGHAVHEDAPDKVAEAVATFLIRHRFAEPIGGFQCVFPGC
LYPLA2 inh – blocks human lysophospholipase 2, a PME1 counter-screen; O95372; AID 2177; recombinant LYPLA2, FP-Rh probe fluorescence polarization; inhibition, % at 5.9 µM; actives 0.38% (n = 320,000);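 active = inhibition above the screen-wide mean plus 3 SD, limit set per campaign, cut at about 26% in these data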
LYPLA2 confirm – counter-screen for PME1 inhibitors: confirmation of human LYPLA2 inhibitors; recombinant LYPLA2, FP-Rh probe fluorescence polarization; AID 2232; inhibition, % at 5.9 µM; shares compounds with LYPLA2 inh; actives 72% (n = 1,100);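 active = mean inhibition across replicates above the hit cutoff set in the primary screen, cut at about 26% in these data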;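 also: blocked labeling of the enzyme by serine hydrolase FP-Rh probe lowers polarization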
LYPLA2 ABPP – inhibitors of human LYPLA2; actives 30% (n = 150); inhibition, % at 20 µM; rhLYPLA2 in mouse brain proteome, gel ABPP FP-Rh; shares compounds with LYPLA2 inh; AID 652029;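 active = inhibition of LYPLA2 enzyme probe labeling above about 50%, limit read from the data; inactive = inhibition below that limit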;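 also: loss of FP-Rh probe labeling of the LYPLA2 gel band measured as band density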
Hits are given with their value.

O=[N+]([O-])c1ccc(Oc2ccc(/C=N/O)cc2)nc1 was read as PREPL inhibitor inactive, LYPLA1 inh inactive, Fam108B counter inactive, PME-1 inh inactive, LYPLA2 inh 41 and LYPLA2 confirm 26.
For COc1ccc(N2CCN(C(=O)c3ccc(-c4ccccc4)cc3)CC2)cc1 the results were PREPL inhibitor inactive, LYPLA1 inh inactive, Fam108B counter inactive, PME-1 inh inactive, LYPLA2 inh 34 and LYPLA2 confirm 35.
Screening N#Cc1ccccc1OCC(=O)N(C1CCCCC1)C1CCS(=O)(=O)C1 (stereo not drawn) returned PREPL inhibitor inactive, LYPLA1 inh inactive, Fam108B counter inactive, PME-1 inh inactive and LYPLA2 inh inactive.
`O=C(O)c1cccc(-n2cccc2/C=C2\NC(=O)N(Cc3ccc(F)cc3)C2=O)c1` gave PREPL inhibitor inactive, LYPLA1 inh inactive, Fam108B counter inactive, PME-1 inh inactive and LYPLA2 inh inactive.
C/C(C=NNC(=O)Cn1nnc(N)n1)=C\c1ccc(C(C)C)cc1 was read as LYPLA2 ABPP 69.
O=C(NCCS(=O)(=O)N1CCN(c2cccc(Cl)c2)CC1)c1ccc2c(c1)OCO2 was read as PREPL inhibitor inactive, LYPLA1 inh inactive, Fam108B counter inactive, PME-1 inh inactive, LYPLA2 inh 47, LYPLA2 confirm 56 and LYPLA2 ABPP inactive.
COc1ccc(C(=O)NC(=S)NCc2cccnc2)cc1[N+](=O)[O-] was read as PREPL inhibitor inactive, LYPLA1 inh inactive, Fam108B counter inactive, PME-1 inh inactive, LYPLA2 inh 35 and LYPLA2 confirm inactive.
For NC(=O)c1ccc(Oc2ccc3c(c2)CCC3)c([N+](=O)[O-])c1 the results were PREPL inhibitor inactive, LYPLA1 inh inactive, Fam108B counter inactive, PME-1 inh inactive, LYPLA2 inh 30.3 and LYPLA2 confirm 29.4.
For CCCc1cc(=O)n2nc(N3CCC(C(=O)N4CCN(c5ccc(OC)cc5)CC4)CC3)sc2n1 the results were PREPL inhibitor inactive, LYPLA1 inh inactive, Fam108B counter inactive, PME-1 inh inactive, LYPLA2 inh 51 and LYPLA2 confirm 49.
For COc1ccc(C(=O)CCC(=O)N2CCN(c3ccc([N+](=O)[O-])cc3)CC2)cc1 the results were PREPL inhibitor inactive, LYPLA1 inh inactive, Fam108B counter inactive, PME-1 inh inactive, LYPLA2 inh 29 and LYPLA2 confirm inactive.
For CC(OC(=O)c1cccc([N+](=O)[O-])c1)C(=O)N1CCc2ccccc21 (stereo not drawn) the results were PREPL inhibitor inactive, LYPLA1 inh inactive, PME-1 inh inactive and LYPLA2 inh inactive.
`O=C(ON=C1CCN(c2ccc([N+](=O)[O-])cc2)CC1)c1ccccc1` gave PREPL inhibitor inactive, LYPLA1 inh inactive, Fam108B counter inactive, PME-1 inh inactive, LYPLA2 inh 36.6 and LYPLA2 confirm 35.4.
Cc1cccc(NC(=O)COC(=O)c2ccccc2SCC(=O)N2CCCC2)c1 was read as PREPL inhibitor inactive, LYPLA1 inh inactive, Fam108B counter inactive, PME-1 inh inactive and LYPLA2 inh inactive.
Screening Cc1ccc(C(=O)N2CC(=O)Nc3ccc(F)cc3C2c2ccc(F)cc2)cc1[N+](=O)[O-] (stereo not drawn) returned PREPL inhibitor inactive, LYPLA1 inh inactive, Fam108B counter inactive, PME-1 inh inactive, LYPLA2 inh 34 and LYPLA2 confirm 30.
Screening COc1ccc(OC)c(-c2cc(C(=O)Nc3cc(C)on3)no2)c1 returned PREPL inhibitor inactive, LYPLA1 inh inactive, Fam108B counter inactive, PME-1 inh inactive and LYPLA2 inh inactive.
C#CCOCCOCCOCCNc1nc(N2CCN(C(=O)CCCCCCCCCCNC(=O)Cn3cc(C[C@@H](C)O)nn3)CC2)nc(N2CCN(C(=O)CCCCCCCCCCNC(=O)[C@H](CCCCN)n3cc(CCCC(=O)O)nn3)CC2)n1 was read as PREPL inhibitor inactive, LYPLA1 inh inactive, Fam108B counter inactive, PME-1 inh inactive and LYPLA2 inh inactive.
`Cc1cc(=O)oc2c(C)c(OCC(=O)N3CCN(c4cccc(Cl)c4)CC3)ccc12` gave PREPL inhibitor inactive, LYPLA1 inh inactive, Fam108B counter inactive, PME-1 inh inactive, LYPLA2 inh 30 and LYPLA2 confirm 34.
`CCN(CC)c1ccc(/C=C(\C#N)C(=O)NCc2ccco2)cc1` gave PREPL inhibitor inactive, LYPLA1 inh inactive, Fam108B counter inactive, PME-1 inh inactive and LYPLA2 inh inactive.
`CNS(=O)(=O)c1cccc(C(=O)OCC(=O)N2CCc3ccccc3C2)c1` gave PREPL inhibitor inactive, LYPLA1 inh inactive, Fam108B counter inactive, PME-1 inh inactive and LYPLA2 inh inactive.
Cc1noc(C)c1CSCC(=O)N1CCN(c2ccc([N+](=O)[O-])cc2)CC1 was read as PREPL inhibitor inactive, LYPLA1 inh inactive, Fam108B counter inactive, PME-1 inh inactive, LYPLA2 inh 28 and LYPLA2 confirm inactive.
Screening CC(=O)NC(NC(=S)Nc1cccc(Br)c1)C(Cl)(Cl)Cl (stereo not drawn) returned PREPL inhibitor inactive, LYPLA1 inh inactive, Fam108B counter inactive, PME-1 inh inactive and LYPLA2 inh inactive.
For Cc1ccc(NC(=O)c2ccc(=O)[nH]c2)cc1S(=O)(=O)N1CCCCCC1 the results were PREPL inhibitor inactive.
`O=C(COC(=O)c1ccc(O)cc1)c1ccc(S(=O)(=O)N2CCCCC2)cc1` gave PREPL inhibitor inactive, LYPLA1 inh inactive, PME-1 inh inactive, LYPLA2 inh 44 and LYPLA2 confirm 35.
Cc1ccc(C=NNC(=O)C(NC(=O)c2ccccc2)c2n[nH]c(=O)c3ccccc23)cc1 (stereo not drawn) was read as LYPLA2 ABPP inactive.
Screening COc1ccccc1CNc1ccc([N+](=O)[O-])cc1C returned PREPL inhibitor inactive, LYPLA1 inh inactive, Fam108B counter inactive, PME-1 inh inactive and LYPLA2 inh inactive.
For CC(=O)Nc1cccc(C(=O)OC(C)C(=O)N2CCc3ccccc32)c1 (stereo not drawn) the results were PREPL inhibitor inactive, LYPLA1 inh inactive, Fam108B counter inactive, PME-1 inh inactive, LYPLA2 inh 28.1 and LYPLA2 confirm 28.1.
O=C(Nc1ccc(N2CCN(C(=O)c3ccco3)CC2)cc1)c1ccccc1Br was read as PREPL inhibitor inactive, LYPLA1 inh inactive, Fam108B counter inactive, PME-1 inh inactive, LYPLA2 inh 34 and LYPLA2 confirm 30.
